These results are taken from the supplement of paper PMC13380429.

The test system of assay [1] is Vero E6 infected with SARS-CoV-2. Description: morphology score (similarity to uninfected cells); higher = more like uninfected cells. The conditions noted are these: 24 h.
Assay [2] has the same test system. Description: SARS-CoV-2 infection rate relative to infected DMSO; higher = more infection, active = 60 or less. As to conditions: 24 h.

Counter-ions that a name gives are not always drawn.

For `CCCCCCCCNC(C)C(O)c1ccc(SC(C)C)cc1` (configuration not stated) [suloctidil] (10 µM), the morphology score in assay [1] turned out to be 0.834. The SARS-CoV-2 infection rate in assay [2] is 21.5% (active).
In the same order, the values of `COc1ccccc1OC(=O)C(C)c1ccc(CC(C)C)cc1` (configuration not stated) [metoxibutropate] (10 µM) are 0.217 and 101% (inactive).
In the same order, the values of `CC(C)(C)C(=O)C(Oc1ccc(Cl)cc1)n1ccnc1` (configuration not stated) [climbazole] (10 µM) are 0.217 and 91.5% (inactive).
For the compound `NC(=O)CN1CC[C@@H](NC(=O)[C@@H]2CCCN2)C1=O` (10 µM), the morphology score in assay [1] is 0.096. Moreover, in assay [2], the SARS-CoV-2 infection rate was 110% (inactive).
In the same order, the values of `CNCCc1cnc[nH]1` [N-alpha-methylhistamine-dihydrochloride] (10 µM) are -0.0409 and 110% (inactive).
With `Cc1ccc(-c2nn(C(C)(C)CNC(=O)c3ncccc3C)c3ncnc(N)c23)cc1` [WEHI-345-analog] (0.833333 µM), the morphology score in assay [1] is -0.0639. In addition, the SARS-CoV-2 infection rate in assay [2] is 122% (inactive).
In the same order, the values of `CC1(C)O[C@@H]2C[C@H]3[C@@H]4CCC5=CC(=O)CC[C@]5(C)[C@@]4(F)[C@@H](O)C[C@]3(C)[C@]2(C(=O)CCl)O1` [halcinonide] (10 µM) are 0.157 and 106% (inactive).
The corresponding values for `O=C(CNC(=O)c1cccc(C(F)(F)F)c1)N[C@@H]1CCN(Cc2ccc(Cl)cc2)C1` [teijin-compound-1] (10 µM) are -0.116 and 103% (inactive).
The corresponding values for `CCC(=O)Nc1cccc(Oc2nc(Nc3ccc(N4CCN(C)CC4)cc3OC)ncc2Cl)c1` (10 µM) are 0.0191 and 114% (inactive).
Regarding `COC(=O)C1=C(C)NC(C)=C(C(=O)OCCN2CCN(C(c3ccccc3)c3ccccc3)CC2)C1c1cccc([N+](=O)[O-])c1` (configuration not stated) [manidipine] (10 µM), in assay [1], the morphology score stood at 0.247. The SARS-CoV-2 infection rate in assay [2] is 91% (inactive).
In assay [1], `O=C1Nc2ccc(Cl)cc2[C@@](C#CC2CC2)(C(F)(F)F)O1` [efavirenz] (10 µM) yielded a morphology score of 0.0664. For the same compound, in assay [2], the SARS-CoV-2 infection rate was 108% (inactive).
As to `Cn1c(=O)c2c(ncn2CCO)n(C)c1=O` [etofylline] (10 µM), in assay [1], the morphology score was 0.0956. Further, the SARS-CoV-2 infection rate in assay [2] was 104% (inactive).
The corresponding values for `COCCOc1ccc(N2CCN(CCn3ncc4c3nc(N)n3nc(-c5ccco5)nc43)CC2)cc1` [preladenant] (10 µM) are 0.0084 and 111% (inactive).
In the same order, the values of `CNC(=O)c1ccc(-c2cnc3ncc(Cc4ccc5ncccc5c4)n3n2)cc1F` (10 µM) are 0.0374 and 98% (inactive).
The corresponding values for `CC(=O)N1CCN(C)CC1` [1-acetyl-4-methylpiperazine] (10 µM) are -0.0421 and 102% (inactive).
For the compound `O=C1NC(=O)/C(=C/c2ccc3nccc(-c4ccncc4)c3c2)S1` (0.833333 µM), the morphology score in assay [1] was 0.151. Further, the SARS-CoV-2 infection rate in assay [2] is 108% (inactive).
For the compound `CC(C)[C@@]1(NC(=O)[C@@H]2C[C@@H]3c4cccc5[nH]cc(c45)C[C@H]3N(C)C2)O[C@@]2(O)[C@@H]3CCCN3C(=O)[C@H](Cc3ccccc3)N2C1=O` [dihydroergocristine] (10 µM), the morphology score in assay [1] is -0.123. The SARS-CoV-2 infection rate in assay [2] was 117% (inactive).
The corresponding values for `OCc1ccccc1O` [salicyl-alcohol] (10 µM) are -0.0183 and 106% (inactive).
The corresponding values for `CCCN[C@H]1CCc2nc(N)sc2C1` [pramipexole] (10 µM) are 0.032 and 120% (inactive).
The corresponding values for `CCOC(=O)c1c(/C(C#N)=C\N)c2ccc(Cl)c(Cl)c2n1C` (10 µM) are -0.0335 and 105% (inactive).
For the compound `COC(=O)Nc1nc2cc(Sc3ccccc3)ccc2[nH]1` [fenbendazole] (0.833333 µM), the morphology score in assay [1] turned out to be 0.126. Besides, the SARS-CoV-2 infection rate in assay [2] is 106% (inactive).
In the same order, the values of `O=C(OCC(O)CO)c1ccccc1Nc1ccnc2c(C(F)(F)F)cccc12` (configuration not stated) [floctafenine] (10 µM) are -0.157 and 106% (inactive).
In the same order, the values of `NP(N)(=O)NC(=O)c1ccc(F)cc1` [flurofamide] (10 µM) are 0.21 and 94.5% (inactive).
In the case of `O=Nc1c(-c2c(O)[nH]c3ccccc23)[nH]c2ccccc12` [indirubin-3-monoxime] (0.833333 µM), the morphology score in assay [1] is 0.00718. Moreover, the SARS-CoV-2 infection rate in assay [2] was 106% (inactive).
In the same order, the values of `N[C@@H]1CCCN(c2c(/C=C3\SC(=O)NC3=O)cccc2-c2ccccc2)C1` (10 µM) are -0.0825 and 110% (inactive).
The corresponding values for `O=NO` [sodium-nitrite] (10 µM) are 0.176 and 108% (inactive).
The corresponding values for `CNNCc1ccc(C(=O)NC(C)C)cc1` [procarbazine] (10 µM) are 0.133 and 106% (inactive).
`O=C(CCCl)NCc1ccccc1` [beclamide] (10 µM) showed a morphology score in assay [1] of 0.278. For the same compound, in assay [2], the SARS-CoV-2 infection rate is 97.5% (inactive).
Consider `CN1CCCC(CN2c3ccccc3Sc3ccccc32)C1` (configuration not stated) [mepazine] (10 µM), for which the morphology score in assay [1] worked out at 0.538. In addition, in assay [2], the SARS-CoV-2 infection rate is 60.5% (inactive).
The corresponding values for `O=C1CCCCCCCCCCCCCCO1` [oxacyclohexadecan-2-one] (10 µM) are -0.0503 and 106% (inactive).
The corresponding values for `O=C(O)C1=CCCNC1` [guvacine] (10 µM) are 0.2 and 93% (inactive).
